These results are taken from PubChem BioAssay (NCATS).

The target in assay [1] is Methanococcus maripaludis chaperonin (MmCpn) (UniProt Q6LX38). Description: High-Throughput Screening for Modulators of Cytosolic Chaperonin Activity: MmCpn Primary Screen (AID 488978).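 Further: 50 nM MmCpn enzyme hydrolysing 30 µM ATP at 37 °C; 0% is about no effect.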 In a few lines: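 Measures ATPase turnover of the M. maripaludis chaperonin (50 nM final) against 30 uM ATP over 10 min at 37C, with compound added 5 min beforehand at room temperature. ADP is quantified by HTRF immunodetection.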

The target in assay [2] is Transient receptor potential cation channel subfamily V member 1 (Homo sapiens) (UniProt Q8NER1). Nature of the assay: HTS Assay for Compounds that Act as Enhancers of the Vanilloid Receptor 1 (AID 488979). Further: 0% is about no effect. Summed up:
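TRPV1-expressing cells loaded with Fluo-8 calcium dye; compounds added and calcium influx read kinetically for 3 min (agonist phase), then capsaicin at EC20 added and read 2 min more for enhancement. Fluorescence ex 480/em 520 nm.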

The target of assay [3] is Thyrotropin receptor (Homo sapiens) (UniProt P16473). Nature of the assay: qHTS Assay for Antagonists of the Thyroid Stimulating Hormone Receptor (AID 488980). Further: series mostly up to about 58 µM; 0% is about no effect. In a few lines:
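Cells expressing human TSHR (HEK293) are dispensed in HBSS/HEPES containing 70 uM RO 20-1724, compound is added, then TSH at EC80 (4 nM final). Antibody in lysis buffer follows, 30 minutes at room temperature before HTRF detection.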

Assay [4] deals with D(1A) dopamine receptor (Homo sapiens) (UniProt P21728). Description: HTS Assay for Allosteric Agonists of the Human D1 Dopamine Receptor: Primary Screen for Agonists (AID 488981). Further: 0% is about no effect. In a few lines: (§1)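 Tetracycline-induced HEK293 T-REx cells force-coupled to calcium signalling were incubated overnight at 30 C and dye-loaded at room temperature. Calcium flux over 180 s after compound addition flagged agonists; a further 180 s read after EC20 dopamine flagged potentiators.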

Assay [5] has the same target. Description: HTS Assay for Allosteric Agonists of the Human D1 Dopamine Receptor: Primary Screen for Potentiators (AID 488982). Further: 0% is about no effect. Summed up: as §1
Assay [6] shares this target. Nature of the assay: HTS Assay for Allosteric Agonists of the Human D1 Dopamine Receptor: Primary Screen for Antagonists (AID 488983).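 Further: calcium flux response to an EC80 dopamine challenge measured with no-wash dye; on the % scale 0 is the no-effect control and ±100 the full control effect; nearly all actives have a fitted effect of over 65% in size.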 Summed up:
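Calcium-flux read-out in inducible HEK293 T-REx cells expressing D1, dye-loaded 30–90 min at room temperature. Kinetic reads: 180 s after compound (agonist phase), then 180 s after an EC80 dopamine challenge.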

A short description of assay [7]: Validation screen for small molecules that induce genotoxicity in human embryonic kidney (HEK293T) cells expressing luciferase-tagged ELG1 (AID 493106). Further: potency means the concentration at half of the fitted maximal effect. Summed up: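 ELG1-luciferase reporter readout (ONE-Glo, 30 min, room temperature) after 16 hr compound treatment at 37 °C of HEK293T cells at 2,000 per well. Rising luminescence flags genotoxic stress.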
Assay [8] has as its target Thyrotropin-releasing hormone receptor (Homo sapiens) (UniProt P34981). Description: qHTS for Small Molecule Agonists and Allosteric Enhancers of Human TRH Receptor: Validation Screen for Agonists (AID 493127;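 active means calcium activation more than 3 SD above the typical response in the agonist read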;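 further: intracellular calcium rise by fluo-8 fluorescence before TRH EC20 addition; 0% is about no effect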). The conditions noted are these: TRH receptor agonist cell assay; at 2 µM; stronger effect = higher value. In a few lines:
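Compound-evoked intracellular calcium release in fluo-8-loaded TRHR cells, read kinetically on FDSS (Ex 480/Em 530, 1 s/cycle) after 23 nL pintool transfer. Agonist phase preceded 10 nM TRH EC20 addition.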
(In general: Quantitative high-throughput screening tests each substance at several concentrations.)

The nature of assay [9]: Nrf2 qHTS screen for inhibitors: Validation (AID 493153; active means well fitted inhibition curve with a large enough effect in the main read-out, with a control signal flat, not every such curve was filed as active). As to conditions: Potency: luciferase luminescence; viability change: measured here: cytotoxicity max response. In a few lines:
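Concentration-response on A549 ARE_Fluc reporter cells exposed 18-24 h at 37 C, 5% CO2. Cytotoxicity read first by CellTiter-Fluor fluorescence (Ex 405/Em 525), then Nrf2 inhibition by BugLite luminescence after 15 min.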

Assay [10] can be described thus: qHTS for Inhibitors of Cell Surface uPA Generation: Validation Assay (AID 493164).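 Further: RAW 264.7 macrophage cells exposed to compound for 18 h; 0% is about no effect.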 Summed up:
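ATP-Lite luminescence read-out: ATP remains high when uPA activity-dependent LF translocation into the cytoplasm is blocked. RAW 264.7 cells, 18 h compound exposure at 37 C; 7-point titration, 2.45 nM to 38.3 uM final.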

Assay [11] concerns the target Galactokinase (Homo sapiens) (UniProt P51570). Nature of the assay: qHTS Validation Assay for Inhibitors of Human Galactokinase (GALK) (AID 493189). Further: 0% is about no effect. Summed up:
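Compounds were pin-transferred into ATP buffer, then GALK-galactose mix was added (final 5 nM enzyme, 100 uM galactose, 35 uM ATP). After 1 h at room temperature, remaining ATP was measured luminescently.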

Assay [12] is described as follows: Validation screen for small molecules that induce DNA re-replication in SW480 colon adenocarcinoma cells (AID 504364). Further: 0% is about no effect. In a few lines: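 Image-based DNA content read-out: Hoechst stain 40 min, total nuclear fluorescence intensity (ex 405 nm, em 500-530 nm) after 48 h compound exposure of 250 SW480 cells/well at 37 C, 5% CO2, versus DMSO vehicle.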
For assay [13], the target named is Peptidyl-prolyl cis-trans isomerase NIMA-interacting 1 (Homo sapiens) (UniProt Q13526). Nature of the assay: qHTS Validation Assay to Find Inhibitors of Pin1 (AID 504536; active means well fitted inhibition curve with a large enough effect in the polarisation, with a control signal flat, not every such curve was filed as active; the % refers to the polarisation;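 further: 0% = full Pin1 enzyme wells and -100% = no-enzyme wells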). Summed up:
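Fluorescence polarization competition: compounds (titration) displace HiFluor-488-labeled Pin1-1b peptide from Pin1 (0.3 uM final) in pH 7.5 HEPES buffer with DTT, 10 min at room temperature; %Activity normalized to no-enzyme wells, curves fitted.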

In assay [14] the target is Phosphoglycerate kinase, glycosomal (Trypanosoma brucei brucei) (UniProt P07378). Nature of the assay: qHTS Validation Assay to Find Inhibitors of Phosphoglycerate Kinase (AID 504547).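 Further: control wells lack PGK and mark full inhibition.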 Summed up: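 In TEA buffer (100mM, pH 7.6) containing 5mM MgCl2 and 0.01% Tween-20, the GAPDH-coupled PGK reaction proceeded for 60 minutes at room temperature before a single luminescence reading using Kinase-Glo Plus.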

Assay [15] addresses phosphoglycerate mutase (Leishmania major) (UniProt Q4Q090). Nature of the assay: qHTS Validation Assay to Find Inhibitors of Phosphoglycerate Mutase (AID 504548). Further: series mostly up to about 58 µM; on the % scale 0 is the no-effect control and ±100 the full control effect. The conditions noted are these: Potency: inhibition qHTS. In a few lines:
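Lm PGAM 1.25nM final; 100 mM TEA pH 7.6, 5 mM MgCl2, 0.01% Tween-20; 45 min RT; Kinase-GloPlus, 10 min; end-point luminescence. Enzyme-free wells as negative controls.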

The target of assay [16] is Ubiquitin carboxyl-terminal hydrolase 1 (Homo sapiens) (UniProt O94782). Description: Inhibitors of USP1/UAF1: Pilot qHTS (AID 504865).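 Further: rhodamine fluorescence freed from ubiquitin-rhodamine substrate followed over time; top concentration of the series differs between compounds; on the % scale 0 is the no-effect control and ±100 the full control effect; nearly all actives have a fitted effect of over 35% in size.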 Summed up: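 Kinetic fluorescence assay: 1nM USP1/UAF1, 15 min compound preincubation, then 150nM Ub-Rho; 480/540 nm.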
Assay [17] in a line: qHTS for Inhibitors of ATXN expression: Validation of Cytotoxic Assay (AID 588349). Further: on the % scale 0 is the no-effect control and ±100 the full control effect. In a few lines: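 Cytotoxicity counter-screen: ATP-based luminescent viability (CellTiter Glo) after 72 hr exposure of HEK293 cells to a compound titration at 37 degrees C.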
In assay [18] the target is ATPase family AAA domain-containing protein 5 (Homo sapiens) (UniProt Q96QE3). Nature of the assay: Validation screen for small molecules that inhibit ELG1-dependent DNA repair in human embryonic kidney (HEK293T) cells expressing luciferase-tagged ELG1 (AID 493107).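 Further: series mostly up to about 46 µM; on the % scale 0 is the no-effect control and ±100 the full control effect; inhibitors lower the ELG1-luciferase luminescence signal; nearly all actives have a fitted effect of over 70% in size.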 Summed up:
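Luciferase read-out, ONE-Glo, 30 min at room temperature, follows 16 h co-exposure at 37 C of compound and the DNA-damaging agent 5-fluorouridine. Cells: HEK293T with ELG1-luciferase fusion, 2,000 per well, DMSO as vehicle.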

Records with an inconclusive call do not appear. Activity calls are given as the source filed them. Unless noted, the call rests on the fitted dose curve; in most records, active means well fitted curve in the direction sought with a large enough effect; inconclusive means small, poorly fitted or top-dose-only effect, or another doubt; inactive means no such curve, though single readings can be large; an effect the other way counts as inactive or inconclusive.

Chain of Phosphoglycerate kinase, glycosomal (Trypanosoma brucei brucei) (P07378 whole entry, looked up): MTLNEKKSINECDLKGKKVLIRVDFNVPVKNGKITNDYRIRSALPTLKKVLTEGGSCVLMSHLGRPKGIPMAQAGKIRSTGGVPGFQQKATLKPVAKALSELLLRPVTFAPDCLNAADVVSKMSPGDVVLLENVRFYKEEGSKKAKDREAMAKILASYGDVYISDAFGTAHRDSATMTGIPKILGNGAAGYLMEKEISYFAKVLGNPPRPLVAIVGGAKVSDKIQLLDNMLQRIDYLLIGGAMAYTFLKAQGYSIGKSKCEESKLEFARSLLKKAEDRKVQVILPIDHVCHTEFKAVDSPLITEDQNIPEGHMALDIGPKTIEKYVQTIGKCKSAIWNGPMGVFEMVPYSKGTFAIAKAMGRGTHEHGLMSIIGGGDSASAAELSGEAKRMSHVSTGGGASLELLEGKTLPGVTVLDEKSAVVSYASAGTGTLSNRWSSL
Chain of Galactokinase (Homo sapiens) (P51570 whole entry, looked up): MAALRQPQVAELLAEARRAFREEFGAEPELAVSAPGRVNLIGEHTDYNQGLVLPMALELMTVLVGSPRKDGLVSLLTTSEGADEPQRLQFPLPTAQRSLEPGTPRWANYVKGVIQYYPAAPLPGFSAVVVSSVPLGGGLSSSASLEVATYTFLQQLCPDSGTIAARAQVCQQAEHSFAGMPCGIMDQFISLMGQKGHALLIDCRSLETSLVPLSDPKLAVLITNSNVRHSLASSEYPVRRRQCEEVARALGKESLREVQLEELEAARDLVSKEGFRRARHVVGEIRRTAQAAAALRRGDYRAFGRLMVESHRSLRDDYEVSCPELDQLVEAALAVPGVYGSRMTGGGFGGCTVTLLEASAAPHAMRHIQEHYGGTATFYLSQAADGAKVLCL
Chain of Methanococcus maripaludis chaperonin (MmCpn) (Q6LX38 1-543): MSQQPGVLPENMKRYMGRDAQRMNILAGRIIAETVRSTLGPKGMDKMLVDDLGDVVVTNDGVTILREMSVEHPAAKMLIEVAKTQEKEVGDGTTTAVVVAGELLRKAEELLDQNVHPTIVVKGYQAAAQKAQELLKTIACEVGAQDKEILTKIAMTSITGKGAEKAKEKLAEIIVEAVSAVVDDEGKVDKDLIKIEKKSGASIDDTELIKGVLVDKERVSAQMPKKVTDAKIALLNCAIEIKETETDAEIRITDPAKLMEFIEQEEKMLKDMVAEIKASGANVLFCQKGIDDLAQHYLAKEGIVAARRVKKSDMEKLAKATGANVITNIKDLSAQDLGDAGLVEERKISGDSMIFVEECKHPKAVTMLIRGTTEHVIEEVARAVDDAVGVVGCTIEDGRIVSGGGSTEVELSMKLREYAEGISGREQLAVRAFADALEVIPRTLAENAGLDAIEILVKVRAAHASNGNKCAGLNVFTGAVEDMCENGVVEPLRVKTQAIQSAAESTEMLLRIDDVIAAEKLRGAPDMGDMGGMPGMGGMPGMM
Chain of Thyrotropin receptor (Homo sapiens) (P16473 whole entry, looked up): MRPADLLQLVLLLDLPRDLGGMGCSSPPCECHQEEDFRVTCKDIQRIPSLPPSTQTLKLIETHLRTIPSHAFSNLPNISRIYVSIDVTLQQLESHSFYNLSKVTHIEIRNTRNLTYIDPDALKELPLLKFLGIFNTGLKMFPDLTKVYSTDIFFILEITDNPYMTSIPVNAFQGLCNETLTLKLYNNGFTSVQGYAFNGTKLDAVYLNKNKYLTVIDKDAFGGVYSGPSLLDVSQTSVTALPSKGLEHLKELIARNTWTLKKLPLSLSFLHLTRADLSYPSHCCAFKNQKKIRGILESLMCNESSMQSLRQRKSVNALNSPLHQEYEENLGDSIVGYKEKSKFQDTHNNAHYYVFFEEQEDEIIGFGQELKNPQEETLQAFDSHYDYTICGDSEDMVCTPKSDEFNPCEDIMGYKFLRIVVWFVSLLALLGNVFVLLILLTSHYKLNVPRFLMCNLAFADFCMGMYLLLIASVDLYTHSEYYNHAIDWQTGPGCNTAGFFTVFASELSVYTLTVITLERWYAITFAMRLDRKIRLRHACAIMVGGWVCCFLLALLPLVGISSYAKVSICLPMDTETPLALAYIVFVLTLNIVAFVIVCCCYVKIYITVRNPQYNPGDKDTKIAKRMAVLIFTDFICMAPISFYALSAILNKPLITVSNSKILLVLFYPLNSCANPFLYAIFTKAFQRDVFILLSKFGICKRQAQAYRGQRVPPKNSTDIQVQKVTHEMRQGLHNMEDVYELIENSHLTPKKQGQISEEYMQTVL
Chain of ATPase family AAA domain-containing protein 5 (Homo sapiens) (Q96QE3 whole entry, looked up, the tested form may be a part): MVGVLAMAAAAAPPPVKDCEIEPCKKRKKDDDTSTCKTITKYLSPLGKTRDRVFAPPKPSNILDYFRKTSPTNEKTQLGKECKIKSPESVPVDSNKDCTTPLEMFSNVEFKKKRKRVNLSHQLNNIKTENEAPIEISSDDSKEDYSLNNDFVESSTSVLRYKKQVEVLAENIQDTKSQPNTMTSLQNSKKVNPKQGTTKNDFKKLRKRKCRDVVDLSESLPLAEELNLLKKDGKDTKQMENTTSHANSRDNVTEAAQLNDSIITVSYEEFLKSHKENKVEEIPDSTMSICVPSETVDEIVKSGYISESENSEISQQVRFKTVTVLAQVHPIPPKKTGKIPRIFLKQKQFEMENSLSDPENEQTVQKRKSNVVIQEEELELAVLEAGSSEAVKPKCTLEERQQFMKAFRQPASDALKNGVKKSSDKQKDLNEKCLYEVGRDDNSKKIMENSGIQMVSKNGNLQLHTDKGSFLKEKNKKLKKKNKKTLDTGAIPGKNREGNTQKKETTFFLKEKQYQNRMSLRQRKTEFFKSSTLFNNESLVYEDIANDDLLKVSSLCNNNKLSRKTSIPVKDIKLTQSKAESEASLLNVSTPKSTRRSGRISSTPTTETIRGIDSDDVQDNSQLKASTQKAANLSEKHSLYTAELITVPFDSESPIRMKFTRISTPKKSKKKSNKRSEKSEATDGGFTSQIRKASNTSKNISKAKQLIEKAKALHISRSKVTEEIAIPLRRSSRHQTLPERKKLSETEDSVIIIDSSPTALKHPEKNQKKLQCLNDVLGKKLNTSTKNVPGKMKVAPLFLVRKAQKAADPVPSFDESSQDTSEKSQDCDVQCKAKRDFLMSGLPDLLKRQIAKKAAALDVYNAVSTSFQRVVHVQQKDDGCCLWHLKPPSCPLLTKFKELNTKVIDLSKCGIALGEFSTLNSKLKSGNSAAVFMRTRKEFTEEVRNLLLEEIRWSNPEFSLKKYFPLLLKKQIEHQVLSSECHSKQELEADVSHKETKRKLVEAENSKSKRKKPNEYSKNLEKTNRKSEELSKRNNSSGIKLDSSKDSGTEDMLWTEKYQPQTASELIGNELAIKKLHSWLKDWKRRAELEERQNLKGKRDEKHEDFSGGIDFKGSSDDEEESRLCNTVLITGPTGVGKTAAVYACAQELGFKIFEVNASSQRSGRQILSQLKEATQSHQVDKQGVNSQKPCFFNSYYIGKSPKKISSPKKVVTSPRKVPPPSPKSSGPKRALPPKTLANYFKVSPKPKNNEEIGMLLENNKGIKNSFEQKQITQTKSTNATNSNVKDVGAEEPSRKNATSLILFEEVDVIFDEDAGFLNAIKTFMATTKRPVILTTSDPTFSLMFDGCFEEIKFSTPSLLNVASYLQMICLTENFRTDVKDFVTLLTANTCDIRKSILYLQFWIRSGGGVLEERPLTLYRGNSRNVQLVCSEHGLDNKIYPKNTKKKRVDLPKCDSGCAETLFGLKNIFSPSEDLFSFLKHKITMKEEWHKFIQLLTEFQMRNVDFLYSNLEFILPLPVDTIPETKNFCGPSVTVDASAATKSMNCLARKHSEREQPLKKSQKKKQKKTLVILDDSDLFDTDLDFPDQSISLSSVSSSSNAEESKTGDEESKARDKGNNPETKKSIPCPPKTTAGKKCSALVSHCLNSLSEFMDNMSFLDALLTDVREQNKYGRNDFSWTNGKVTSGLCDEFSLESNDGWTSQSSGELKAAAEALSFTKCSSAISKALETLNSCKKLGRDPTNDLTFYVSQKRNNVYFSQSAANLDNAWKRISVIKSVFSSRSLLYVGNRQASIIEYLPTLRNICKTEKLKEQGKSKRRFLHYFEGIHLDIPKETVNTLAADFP
Chain of Thyrotropin-releasing hormone receptor (Homo sapiens) (P34981 whole entry, looked up): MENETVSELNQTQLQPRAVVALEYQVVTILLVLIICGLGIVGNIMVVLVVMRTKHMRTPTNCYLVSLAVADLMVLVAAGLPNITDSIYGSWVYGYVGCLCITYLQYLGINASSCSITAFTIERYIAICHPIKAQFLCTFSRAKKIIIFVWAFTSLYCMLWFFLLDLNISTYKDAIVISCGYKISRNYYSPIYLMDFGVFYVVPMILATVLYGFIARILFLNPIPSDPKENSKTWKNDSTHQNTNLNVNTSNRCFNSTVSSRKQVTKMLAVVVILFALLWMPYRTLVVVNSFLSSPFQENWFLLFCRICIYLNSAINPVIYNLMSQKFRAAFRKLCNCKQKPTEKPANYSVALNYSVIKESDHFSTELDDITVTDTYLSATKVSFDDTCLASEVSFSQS
Chain of phosphoglycerate mutase (Leishmania major) (Q4Q090 1-553): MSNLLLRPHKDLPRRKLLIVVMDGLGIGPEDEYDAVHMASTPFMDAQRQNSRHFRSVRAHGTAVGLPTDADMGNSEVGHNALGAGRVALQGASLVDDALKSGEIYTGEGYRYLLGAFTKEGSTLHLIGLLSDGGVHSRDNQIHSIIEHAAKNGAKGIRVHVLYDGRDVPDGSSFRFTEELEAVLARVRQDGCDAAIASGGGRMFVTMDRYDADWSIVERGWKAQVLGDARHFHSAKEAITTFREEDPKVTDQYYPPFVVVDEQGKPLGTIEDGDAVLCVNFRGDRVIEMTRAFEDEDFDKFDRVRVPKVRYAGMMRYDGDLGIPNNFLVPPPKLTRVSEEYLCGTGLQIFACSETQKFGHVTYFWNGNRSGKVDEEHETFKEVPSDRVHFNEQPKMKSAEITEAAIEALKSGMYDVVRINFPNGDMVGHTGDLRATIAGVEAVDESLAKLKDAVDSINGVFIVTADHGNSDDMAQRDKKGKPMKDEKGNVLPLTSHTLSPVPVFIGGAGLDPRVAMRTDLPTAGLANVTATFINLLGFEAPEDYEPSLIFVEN

Take `CC1CN(S(=O)(=O)c2cccc3cnccc23)CCN1` (stereo not drawn): the call in assay [1], in assay [2], in [3] and in [10] was inactive. The Potency result in assay [4], in [5], in [6], in [7], in [9] and in assay [11] was “inactive” throughout. Also, the Potency entry in assay [12], in [13], in assay [14], in assay [15], in assay [16] and in assay [17] was “inactive” each time. In addition, the activation in assay [8] was 1.06% (inactive). Moreover, in assay [9], the viability change was determined as 1.98%.

Regarding `CC(=O)SCC[N+](C)(C)C`, the call in assay [1], in [2], in assay [3] and in [10] was inactive. Further, the Potency entry in [4], in assay [5], in assay [6], in [7], in assay [18] and in assay [9] was “inactive” throughout. The Potency entry in assay [11], in assay [12], in [13], in assay [14], in assay [16] and in assay [17] was “inactive” in each case. For the same compound, in assay [8], the activation is 0.875% (inactive). Moreover, in assay [9], the viability change was -2.78%.

Turning to `COc1ccc(NC(=O)/C=C/c2ccc(Cl)cc2)cc1`, the compound was classed as inactive in [1], in assay [2], in assay [3] and in assay [10]. In addition, the Potency entry in assay [4], in assay [5], in [6], in [9], in assay [11] and in assay [12] was “inactive” throughout. Further, the Potency result in assay [13] is “inactive”. Also, the Potency in assay [7] is 2590 nM (active). Besides, the activation in assay [8] was 1.19% (inactive). For the same compound, the viability change in assay [9] is -1.36%.

`N#C/C(=C\c1c[nH]c2ccccc12)C(=O)c1ccc(O)c(O)c1`: the compound was classed as inactive in [1], in assay [2], in assay [3] and in [10]. Further, the Potency entry in assay [4], in assay [5], in assay [6], in assay [7], in [9] and in assay [11] was “inactive” throughout. Besides, the Potency result in assay [15], in assay [16] and in assay [17] was “inactive” in each case. Also, the activation in assay [8] was 0.438% (inactive). For the same compound, in assay [9], the viability change was -8.11%.

For the compound `N[C@@H](CC(=O)O)C(=O)O`, the result in assay [1], in [2], in assay [3] and in assay [10] was inactive. Moreover, the Potency entry in assay [4], in assay [5], in assay [6], in [7], in [18] and in assay [9] was “inactive” throughout. The Potency entry in assay [11], in [12], in [13], in assay [14], in assay [15] and in assay [16] was “inactive” in each case. For the same compound, the Potency entry in [17] was “inactive”. Besides, the activation in [8] is 1.19% (inactive). Moreover, the viability change in assay [9] is -0.666%.

For `C[N+](C)(CCCCCC[N+](C)(C)CCCN1C(=O)c2cccc3cccc(c23)C1=O)CCCN1C(=O)c2cccc3cccc(c23)C1=O`, the compound was called inactive in assay [1], in assay [2], in assay [3] and in assay [10]. Also, the Potency result in assay [4], in assay [5], in assay [6], in assay [7], in [18] and in [9] was “inactive” each time. Also, the Potency entry in [11], in assay [12], in [13], in [14], in assay [15] and in assay [16] was “inactive” each time. The Potency result in [17] was “inactive”. Also, in assay [8], the activation was -0.188% (inactive). The viability change in assay [9] is -2.29%.

With `C[C@@H](NC(=O)/C(C#N)=C/c1ccc(O)c(O)c1)c1ccccc1`, the compound was called inactive in [1], in assay [2], in [3] and in [10]. In addition, the Potency result in [4], in [6], in assay [7], in [18], in assay [11] and in assay [12] was “inactive” each time. Further, the Potency result in assay [13], in assay [14], in [15] and in [16] was “inactive” in each case. For the same compound, the activation in assay [8] was 0.938% (inactive).

Regarding `CCCCCCCC/C=C\CCCCCCCC(=O)NCCO`, the call in assay [1], in assay [2], in assay [3] and in assay [10] was inactive. Further, the Potency entry in assay [4], in [5], in [7], in assay [9], in assay [11] and in assay [12] was “inactive” in each case. The Potency result in assay [14], in [15] and in [17] was “inactive” each time. The activation in [8] was 1.25% (inactive). The viability change in assay [9] came out at 1.03%.
